Screening data deposited in PubChem by National Center for Advancing Translational Sciences (NCATS).
Hits are enriched below; roughly 11% of the tested compounds scored in any of these assays.
Pf growth 96h: Primary qHTS for delayed death inhibitors of the malarial parasite plastid, 96 hour incubation; AID 504834, 2011; P. falciparum luciferase reporter growth, 96 h; Potency, µM (doses to about 28.7 µM), for the others: at the top dose activity change, negative = inhibition, usual class: inhibitors; 320,000 compounds, 6.9% hits; also: % is scaled to controls: 0 for no effect and ±100 for the full control effect
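Infected RBCs, 2% Hct / 0.05% parasitemia final; luciferase-reporter P. falciparum; cpd 96 h, 37 C, 5% CO2; luciferase detection reagent; luminescence.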
Pf growth 48h: Primary qHTS for delayed death inhibitors of the malarial parasite plastid, 48 hour incubation; P. falciparum luciferase growth in erythrocytes, 48 h; Potency, µM (doses to about 28.7 µM), for inactives: at the highest dose activity change, negative = inhibition, usual class: inhibitors; 310,000 compounds, 5.9% hits; AID 504832, 2011; also: % is scaled to controls: 0 for no effect and ±100 for the full control effect
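Read-out is firefly luciferase luminescence from an integrated reporter in P. falciparum, so falling signal marks reduced parasite growth. Infected erythrocytes were at 2% hematocrit and 0.1% parasitemia (final) in Albumax-supplemented RPMI 1640.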
AMA1-RON2 inh: qHTS for Inhibitors of AMA1-RON; Towards Development of Antimalarial Drug Lead: Primary Screen. AlphaScreen AMA1-biotinylated RON2 peptide binding. Potency, µM (highest dose often 58.2 µM), for inactives: at the highest dose activity change, negative = inhibition, usual class: inhibitors. 360,000 compounds, 0.2% hits. AID 720542, 2013;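 also: 0% = vehicle wells and -100% = peptide control; nearly all actives have a fitted effect of over 45% in size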
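AMA1 (3D7) with his tag at 25 nM final met compounds first, then biotinylated RON2 peptide at 25 nM; detection used donor plus acceptor beads, 10 µg/mL apiece, read by AlphaScreen after 30 min at room temperature.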
NS1 function inh: qHTS Assay for Inhibitors of Influenza NS1 Protein Function. Potency, µM (series often up to 46.1 µM), without a hit: at the highest dose activity, positive = more growth. 270,000 compounds, 0.4% hits; calls by dose curve; also: actives are rising curves; nearly all actives have a fitted effect of over 50% in size
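In this qHTS, NS1 from influenza A is expressed in budding yeast, where it slows growth. Cells are switched from glucose to 2% galactose medium (pH 6.0, -URA), treated with compound, and growth recovery is read at OD600.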
Sm TGR inh: qHTS Assay for the Inhibitors of Schistosoma Mansoni Peroxiredoxins. purified TGR, DTNB reduction, TNB absorbance 405 nm. 360,000 compounds, 3% hits. Potency, µM (top dose mostly 114 µM), without a hit: top-dose activity change, negative = inhibition, most hits filed as inhibitors. Schistosoma mansoni thioredoxin glutathione reductase (TGR), Q962Y6; also: % is scaled to controls: 0 for no effect and ±100 for the full control effect; nearly all actives have a fitted effect of over 60% in size
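First, TGR (20 nM dispensed) and NADPH were mixed with compound. Second, a 15 min room-temperature incubation followed. Third, further NADPH and then DTNB were added to start the reaction. Finally, TNB absorbance was monitored kinetically.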
Numbers without * were called inactive; ? = inconclusive; · = no result shown; [ ] = another dose, or the depositor's remark. Unless noted, calls follow the shape of the dose curve; as a rule, active = well fitted curve in the direction sought with a large enough effect; inconclusive = small, poorly fitted or top-dose-only effect, or another doubt; inactive = no such curve, though single readings can be large; an effect the other way counts as inactive or inconclusive. Potency is read from the fitted curve at half-maximal effect.

SMILES | Pf growth 96h | Pf growth 48h | AMA1-RON2 inh | NS1 function inh | Sm TGR inh
CCCCCn1c(=NC(=O)c2ccco2)c(C(=O)OCC)cc2c(=O)n3ccccc3nc21 | 14.7µM* | -38.2% | 9.5% | 17.2% | ?
CCOc1cccc(NC(=O)C2CC(=O)N(c3ccc(F)cc3)C2)c1 (stereo not given) | ? | -3.7% | 5.6% | -3.6% | ·
CCN(CC)S(=O)(=O)c1ccc2oc(SCC(=O)NC3CC3)nc2c1 | 22.2% | 11.1% | 3.5% | 5.3% | -15.2%
O=C(Nc1ccccc1)c1ccc(Nc2c([N+](=O)[O-])cc([N+](=O)[O-])c3ccccc23)cc1 | 13.8% | ? | -25.8% | 4.7% | 6.9%
COc1ccc2[nH]c(=O)c(C(c3nnnn3C3CCCC3)N3CCN(Cc4ccc5c(c4)OCO5)CC3)cc2c1 (stereo not given) | ? | 11.7µM* | -4.9% | 1.3% | -25.1%
COc1cc(-c2cc3nc(C)c(C)c(=O)n3[nH]2)cc(OC)c1OC | 96.7% | 10.4µM* | -0.7% | 6.9% | 6.9%
Cc1c(Cl)cccc1N1CCn2c1nc1c2c(=O)n(CC(=O)O)c(=O)n1C | · | · | · | · | 10.2%
CCN(Cc1nc(-c2cccc(C)c2)no1)C(=O)c1ccco1 | 6.1% | 13.1% | -6.3% | -0.9% | 9.8%
CCN(CC(=O)NCc1ccc(F)cc1)C(=O)c1cccnc1SC | 16.0% | -12.3% | 27.7% | 13.8% | 2.3%
Cc1ccc(CN2CCN(Cc3ccc(-n4cccn4)cc3C)CC2CCO)cc1 (stereo not given) | 24.5% | 10.4µM* | -6.5% | 5.2% | -3.2%
CCCCCCSc1cc(-c2nc3cc(C)ccn3c2NCCCC)ccc1OC | ? | 9.28µM* | 16.8% | · | 5.5%
Cc1cc2cc(CNC(=O)c3ccc(S(=O)(=O)N4CCCCC4)cc3)ccc2n1C | 42.5% | · | 9.9% | 1.26µM* | -23.8%
Cc1ccc(C(=O)c2sc3c(c2N)c(=O)[nH]c(=O)n3CCc2ccccc2)cc1 | 9.28µM* | ? | -13.3% | 23.8% | 6.9%
Cc1ccc(O)c(NC2=C(Cl)C(=O)N(Cc3ccccc3)C2=O)c1 | ? | 11.7µM* | 21.9% | 8.6% | ·
COc1cnc(-c2ccccn2)nc1Sc1ccc(F)cc1 | 1.65µM* | 4.65µM* | 88.8% | · | -3.8%
O=C(NCC1CCCO1)c1cc2nc(-c3ccco3)cc(C(F)(F)Cl)n2n1 (stereo not given) | 48.2% | -11.5% | -2.3% | -3.4% | 44.7µM*
COc1ccc(NC(=O)c2c(NC(=O)CCC(=O)O)sc(-c3ccccc3)c2C)cc1 | 41.4% | 17.3% | -0.9% | -7.3% | 7.6%
CCOC(=O)c1ccc(N2C(=O)CC(N(Cc3ccc4c(c3)OCO4)C(=O)Nc3ccccc3)C2=O)cc1 (stereo not given) | 9.28µM* | · | 18.6% | -3.3% | 0.0%
CCCCC[C@]12Cc3cc(OC)c(OC)cc3C(O1)c1c(cc(C)n(-c3ccccc3)c1=O)O2 | 36.5%[5.75 µM] | ? | · | 14.4% | ?
O=S1(=O)CC(O)C(Nc2ccc(Cl)cc2)C1 (stereo not given) | 3.7µM* | 9.9% | 6.5% | -1.5% | 1.8%
COc1cccc(N2CCN(C(=O)CCc3nnc4ccc(N5CCOCC5)nn34)CC2)c1 | 11.7µM* | -3.3% | -0.2% | 21.8% | ?
Cc1cc2occ(CC(=O)N(CC(C)C)c3c(N)n(Cc4ccccc4)c(=O)[nH]c3=O)c2cc1C | -6.9% | 16.5µM* | 0.8% | · | 1.2%
c1cncc(C2Nc3ccccc3-c3nc4ccccc4n32)c1 (stereo not given) | 8.7% | · | 11.9% | -32.0% | 11.2%
CCOc1ccc(NC(=O)CN(C)C(=O)c2c(C)nn(Cc3ccccc3Cl)c2C)cc1OCC | · | · | -0.2% | · | ·
Cc1cccc(NC(=O)N2CCCC2C(=O)NCc2ccccc2)c1 (stereo not given) | 9.28µM* | -9.4% | -3.9% | 3.8% | 3.2%
Cc1cc2nc3c(c(=O)n2[nH]1)CCCC3 | 6.4% | 11.7µM* | 1.6% | 8.5% | -20.2%
Cc1cc(C)c(CN2CCN(CCCn3cnc(C(=O)Nc4ccc(C)c(C)c4)n3)CC2)c(C)c1 | · | · | -22.5% | · | ·
